Assay results reported in PubChem BioAssay (EPA / NIEHS).
Activity calls are given as the source filed them. The calls were made as follows: active = hit-call score of the fitted dose curve at least 0.9, where 1 is the maximum; inactive = score below 0.9.

Experiments:
Settings in all cases: mRNA level, 48 h; actives raise or lower the signal
[1] = read-out: Cytochrome P450 (CYP1A2), CYP1A2 (gene 1544); assay: LTEA_HepaRG_CYP1A2: Life Technologies and Expression Analysis (LTEA) Assay for Cytochrome P450 (CYP1A2) using HepaRG (AID 2283479);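 as to AC50: TaqMan qRT-PCR transcript level normalized to ACTB GAPDH and POLR2A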
Outline: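 CYP1A2 transcript measured by TaqMan qRT-PCR against three housekeeping genes after 48-hour chemical exposure of HepaRG cells. Eight-point half-log series topping at 100 uM in 0.5% DMSO, duplicates; gain or loss fitted relative to vehicle.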

[2] = read-out: cysteine-aspartic acid protease (CASP8), CASP8 (gene 841); assay: LTEA_HepaRG_CASP8: Life Technologies and Expression Analysis (LTEA) Assay for cysteine-aspartic acid protease (CASP8) using HepaRG (AID 2283480)
Outline: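 HepaRG, 48 h exposure, duplicate wells; 8 conc, half-log from 100 uM, 0.5% DMSO. Serum-free induction medium. CASP8 mRNA by TaqMan qRT-PCR, norm. ACTB/GAPDH/POLR2A; gain/loss fitted vs DMSO.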

[3] = read-out: Cytochrome P450 (CYP2B6), CYP2B6 (gene 1555); assay: LTEA_HepaRG_CYP2B6: Life Technologies and Expression Analysis (LTEA) Assay for Cytochrome P450 (CYP2B6) using HepaRG (AID 2283481)
Outline: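 CYP2B6 transcript level quantified by qRT-PCR against three housekeeping genes, fitted bidirectionally relative to DMSO. HepaRG cultures received chemicals for 48 h, 8-point half-log series from 100 uM in 0.5% DMSO, duplicate wells, serum-free induction medium.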

[4] = read-out: Cytochrome P450 2C19 (Homo sapiens) (UniProt P33261); assay: LTEA_HepaRG_CYP2C19: Life Technologies and Expression Analysis (LTEA) Assay for CYP2C19 using HepaRG (AID 2283482)
Outline: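 CYP2C19 transcript levels by qRT-PCR, normalized to three housekeeping genes, in HepaRG cells after 48 h chemical exposure. Eight-point half-log series topping at 100 uM, 0.5% DMSO vehicle. Increases and decreases both fitted against DMSO.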

CYP2C8 (gene 1558) = assay: LTEA_HepaRG_CYP2C8: Life Technologies and Expression Analysis (LTEA) Assay for CYP2C8 using HepaRG (AID 2283483)
Outline: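 CYP2C8 mRNA induction or loss, by qRT-PCR normalized to ACTB/GAPDH/POLR2A, is read in HepaRG cells after 48 h treatment. Concentrations run from 100 uM down in half-log dilutions, with 0.5% DMSO as vehicle and baseline.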

CYP2C9 (gene 1559) = assay: LTEA_HepaRG_CYP2C9: Life Technologies and Expression Analysis (LTEA) Assay for CYP2C9 using HepaRG (AID 2283484)
Outline: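 Cells plated 48 h, switched to serum-free induction medium, then treated in duplicate for 48 h at eight concentrations (max 100 uM, 0.5% DMSO). RNA then analysed by qRT-PCR for CYP2C9; curves fitted in both directions relative to DMSO.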

CYP2E1 (gene 1571) = assay: LTEA_HepaRG_CYP2E1: Life Technologies and Expression Analysis (LTEA) Assay for CYP2E1 using HepaRG (AID 2283485)
Outline: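 Differentiated HepaRG cells were treated in duplicate for 48 h with chemicals in 0.5% DMSO, from 100 uM downward in half-log dilutions. RNA was then analysed by qRT-PCR for CYP2E1 induction or loss.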

CYP4A11 (gene 1579) = assay: LTEA_HepaRG_CYP4A11: Life Technologies and Expression Analysis (LTEA) Assay for CYP4A11 using HepaRG (AID 2283486)
Outline: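 Readout is CYP4A11 transcript level by qRT-PCR, normalized to three housekeeping genes and fitted bidirectionally against 0.5% DMSO. Human HepaRG cells were treated 48 h, in duplicate, with an 8-point half-log series topping at 100 uM.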

[5] = read-out: Cytochrome P450 3A4 (Homo sapiens) (UniProt P08684); assay: LTEA_HepaRG_CYP3A4: Life Technologies and Expression Analysis (LTEA) Assay for CYP3A4 using HepaRG (AID 2283487)
Outline: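 HepaRG, 48 h exposure, 8-pt CRC from 100 uM (half-log), 0.5% DMSO, duplicates; serum-free induction medium. Readout: CYP3A4 mRNA, qRT-PCR, ACTB/GAPDH/POLR2A normalization. Bidirectional fit vs DMSO.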

[6] = read-out: DNA damage-inducible transcript 3 (DDIT3), DDIT3 (gene 1649); assay: LTEA_HepaRG_DDIT3: Life Technologies and Expression Analysis (LTEA) Assay for DNA damage-inducible transcript 3 (DDIT3) using HepaRG (AID 2283488)
Outline: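 Changes in DDIT3 transcript, in either direction relative to 0.5% DMSO vehicle, were quantified by TaqMan qRT-PCR after 48 h chemical exposure of HepaRG cells at 8 concentrations, maximum 100 uM.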

[7] = read-out: Early growth response protein 1 (EGR1) transcription factor, EGR1 (gene 1958); assay: LTEA_HepaRG_EGR1: Life Technologies and Expression Analysis (LTEA) Assay for Early growth response protein 1 (EGR1) transcription factor using HepaRG (AID 2283490)
Outline: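 Read-out is EGR1 mRNA level by qRT-PCR, normalized to three housekeeping genes and analysed for gain or loss of signal against 0.5% DMSO. Source cells: human HepaRG, treated 48 h at up to 100 uM in half-log dilutions.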

[8] = read-out: Ezrin (EZR), EZR (gene 7430); assay: LTEA_HepaRG_EZR: Life Technologies and Expression Analysis (LTEA) Assay for Ezrin (EZR) using HepaRG (AID 2283491)
Outline: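 Read-out is EZR transcript level by qRT-PCR, normalized to three housekeeping genes and fitted bidirectionally against the DMSO control. Human HepaRG cells received test chemicals for 48 h at eight half-log concentrations up to 100 uM in 0.5% DMSO.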

[9] = read-out: Cytochrome P450 3A7 (Homo sapiens) (UniProt P24462); assay: LTEA_HepaRG_CYP3A7: Life Technologies and Expression Analysis (LTEA) Assay for CYP3A7 using HepaRG (AID 2283492)
Outline: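 CYP3A7 transcript measured by qRT-PCR (ACTB, GAPDH, POLR2A normalization) after 48 h chemical exposure of HepaRG cells in duplicate. Eight half-log concentrations, maximum 100 uM, 0.5% DMSO vehicle; bidirectional curve fitting against DMSO baseline.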

CYP3A5 (gene 1577) = assay: LTEA_HepaRG_CYP3A5: Life Technologies and Expression Analysis (LTEA) Assay for CYP3A5 using HepaRG (AID 2283493)
Outline: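 mRNA induction or loss of CYP3A5 assessed in HepaRG after 48 h dosing, 100 uM top concentration, duplicate wells; TaqMan qRT-PCR with ACTB, GAPDH, POLR2A normalization; 0.5% DMSO as negative control.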

[10] = read-out: Cytochrome P450 4A22 (Homo sapiens) (UniProt Q5TCH4); assay: LTEA_HepaRG_CYP4A22: Life Technologies and Expression Analysis (LTEA) Assay for Cytochrome P450 4A22 (CYP4A22) using HepaRG (AID 2283495)
Outline: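 Gene expression measured by qRT-PCR against three housekeeping genes (ACTB, GAPDH, POLR2A), with gain or loss fitted relative to 0.5% DMSO vehicle. HepaRG cultures received 48 h chemical treatment, top concentration 100 uM, half-log steps, duplicate wells.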

[11] = read-out: Cytochrome P450 7A1 (Homo sapiens) (UniProt P22680); assay: LTEA_HepaRG_CYP7A1: Life Technologies and Expression Analysis (LTEA) Assay for Cytochrome P450 7A1 (CYP7A1) using HepaRG (AID 2283496)
Outline: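 Gene expression endpoint in human HepaRG liver cells treated for 48 h with test chemicals (up to 100 uM, 0.5% DMSO). Values come from bidirectional concentration-response fitting versus DMSO.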

[12] = read-out: Glutathione S-Transferase (GSTA2), GSTA2 (gene 2939); assay: LTEA_HepaRG_GSTA2: Life Technologies and Expression Analysis (LTEA) Assay for Glutathione S-Transferase (GSTA2) using HepaRG (AID 2283497)
Outline: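 HepaRG, 48 h dosing, 8-pt half-log CRC from 100 uM, 0.5% DMSO vehicle, n=2; RNA → Fluidigm TaqMan qRT-PCR; GSTA2 vs ACTB/GAPDH/POLR2A; gain/loss fit vs DMSO.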

[13] = read-out: Glutamate-cysteine ligase catalytic (GCLC), GCLC (gene 2729); assay: LTEA_HepaRG_GCLC: Life Technologies and Expression Analysis (LTEA) Assay for Glutamate-cysteine ligase catalytic (GCLC) using HepaRG (AID 2283498)
Outline: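 Read-out is GCLC transcript level by Fluidigm-based TaqMan qRT-PCR, normalized to three housekeeping genes and fitted in both directions relative to 0.5% DMSO. Human HepaRG cells received chemicals for 48 h, up to 100 uM.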

[14] = read-out: Fatty Acid-Binding Protein 1 (FABP1), FABP1 (gene 2168); assay: LTEA_HepaRG_FABP1: Life Technologies and Expression Analysis (LTEA) Assay for Fatty Acid-Binding Protein 1 (FABP1) using HepaRG (AID 2283494)
Outline: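 HepaRG, 48 h post-plating switched to serum-free induction medium, then dosed 48 h (duplicate, 8 pts, ≤100 uM, 0.5% DMSO). RNA → Fluidigm TaqMan qRT-PCR, FABP1 normed to ACTB/GAPDH/POLR2A. Bidirectional curve fit vs DMSO.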

[15] = read-out: Pro-epidermal growth factor (Homo sapiens) (UniProt P01133); assay: LTEA_HepaRG_EGF: Life Technologies and Expression Analysis (LTEA) Assay for Epidermal growth factor (EGF) using HepaRG (AID 2283489)
Outline: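 EGF transcript measured by Fluidigm TaqMan qRT-PCR with three housekeeping genes for normalization, 48 h after dosing HepaRG cultures in duplicate (top 100 uM, half-log steps, 0.5% DMSO vehicle). Gain or loss relative to DMSO fitted.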

Cytochrome P450 3A7 (Homo sapiens), sequence (P24462 whole entry, looked up): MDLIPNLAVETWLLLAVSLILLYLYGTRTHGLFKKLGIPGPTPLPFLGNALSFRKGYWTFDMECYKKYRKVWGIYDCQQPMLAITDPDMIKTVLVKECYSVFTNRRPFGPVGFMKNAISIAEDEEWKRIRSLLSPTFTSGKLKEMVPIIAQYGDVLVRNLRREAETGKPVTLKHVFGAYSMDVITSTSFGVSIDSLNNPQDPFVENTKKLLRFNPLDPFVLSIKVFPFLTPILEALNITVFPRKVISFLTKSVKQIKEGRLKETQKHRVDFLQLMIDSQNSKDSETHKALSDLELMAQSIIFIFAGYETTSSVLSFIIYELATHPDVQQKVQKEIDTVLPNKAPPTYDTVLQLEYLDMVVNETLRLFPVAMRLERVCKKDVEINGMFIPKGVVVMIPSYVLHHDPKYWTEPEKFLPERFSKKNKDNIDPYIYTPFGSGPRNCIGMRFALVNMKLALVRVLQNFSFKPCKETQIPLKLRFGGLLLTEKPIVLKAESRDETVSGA
Cytochrome P450 2C19 (Homo sapiens), sequence (P33261 whole entry, looked up): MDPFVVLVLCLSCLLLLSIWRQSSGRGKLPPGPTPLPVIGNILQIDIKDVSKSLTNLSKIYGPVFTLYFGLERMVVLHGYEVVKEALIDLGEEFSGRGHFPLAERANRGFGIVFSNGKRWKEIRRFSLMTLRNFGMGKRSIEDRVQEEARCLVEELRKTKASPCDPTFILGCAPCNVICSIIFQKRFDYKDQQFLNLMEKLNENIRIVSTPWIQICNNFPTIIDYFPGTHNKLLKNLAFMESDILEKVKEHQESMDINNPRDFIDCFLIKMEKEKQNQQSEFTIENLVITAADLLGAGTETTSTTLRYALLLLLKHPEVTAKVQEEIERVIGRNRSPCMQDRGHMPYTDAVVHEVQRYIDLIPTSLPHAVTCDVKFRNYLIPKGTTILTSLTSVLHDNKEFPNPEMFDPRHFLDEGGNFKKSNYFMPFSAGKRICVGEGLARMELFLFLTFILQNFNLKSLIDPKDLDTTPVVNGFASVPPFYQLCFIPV
Cytochrome P450 3A4 (Homo sapiens), sequence (P08684 whole entry, looked up): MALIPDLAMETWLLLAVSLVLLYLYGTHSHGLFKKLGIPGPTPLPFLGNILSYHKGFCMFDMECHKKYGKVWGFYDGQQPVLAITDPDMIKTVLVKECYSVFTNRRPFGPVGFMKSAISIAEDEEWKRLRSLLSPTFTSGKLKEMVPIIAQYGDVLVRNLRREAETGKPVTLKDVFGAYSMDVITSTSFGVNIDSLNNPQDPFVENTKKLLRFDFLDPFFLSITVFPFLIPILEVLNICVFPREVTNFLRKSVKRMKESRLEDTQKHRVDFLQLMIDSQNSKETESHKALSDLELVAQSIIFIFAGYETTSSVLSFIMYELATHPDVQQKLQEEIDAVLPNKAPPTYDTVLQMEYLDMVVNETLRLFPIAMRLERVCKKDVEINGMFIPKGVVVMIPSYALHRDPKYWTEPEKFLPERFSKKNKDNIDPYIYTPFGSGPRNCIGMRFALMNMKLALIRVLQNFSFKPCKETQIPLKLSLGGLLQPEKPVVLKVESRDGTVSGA

## CCCCCCCCO
[1]
  outcome: inactive
[2]
  outcome: inactive
[3]
  outcome: inactive
[4]
  outcome: inactive
CYP2C8 (gene 1558)
  outcome: inactive
CYP2C9 (gene 1559)
  outcome: inactive
CYP2E1 (gene 1571)
  outcome: inactive
CYP4A11 (gene 1579)
  outcome: inactive
[5]
  outcome: inactive
[6]
  outcome: inactive
[7]
  outcome: inactive
[8]
  outcome: inactive
[9]
  outcome: inactive
CYP3A5 (gene 1577)
  outcome: inactive
[10]
  outcome: inactive
[11]
  outcome: inactive
[12]
  outcome: inactive
[13]
  outcome: inactive

## O=C(O)CCN(C1(C(=O)NO)CCCC1)S(=O)(=O)c1ccc(Oc2ccc(F)cc2)cc1
[1]
  outcome: inactive
[2]
  outcome: inactive
[3]
  outcome: inactive
[4]
  outcome: inactive
CYP2C8 (gene 1558)
  outcome: inactive
CYP2C9 (gene 1559)
  outcome: inactive
CYP2E1 (gene 1571)
  outcome: inactive
CYP4A11 (gene 1579)
  outcome: inactive
[5]
  AC50: 22.8 µM (active)
[6]
  outcome: inactive
[7]
  outcome: inactive
[8]
  outcome: inactive
CYP3A5 (gene 1577)
  outcome: inactive
[14]
  outcome: inactive
[10]
  outcome: inactive
[11]
  outcome: inactive
[12]
  outcome: inactive
[13]
  outcome: inactive

## CC(C)c1cccc(C(C)C)c1N1C(=O)c2ccc(O)cc2C1=O
[1]
  outcome: inactive
[2]
  outcome: inactive
[3]
  AC50: 88.6 µM (active)
[4]
  AC50: 91.5 µM (active)
CYP2C8 (gene 1558)
  outcome: inactive
CYP2C9 (gene 1559)
  outcome: inactive
CYP4A11 (gene 1579)
  AC50: 72 µM (active)
[5]
  AC50: 11.6 µM (active)
[6]
  AC50: 74.9 µM (active)
[15]
  outcome: inactive
[7]
  AC50: 86.2 µM (active)
[8]
  outcome: inactive
CYP3A5 (gene 1577)
  outcome: inactive
[14]
  AC50: 77.7 µM (active)
[10]
  AC50: 72 µM (active)
[11]
  AC50: 93.3 µM (active)
[12]
  outcome: inactive
[13]
  outcome: inactive

## CCOC(=O)CC(CC(=O)OCC)(OC(C)=O)C(=O)OCC
[1]
  AC50: 20.5 µM (active)
[2]
  outcome: inactive
[3]
  outcome: inactive
[4]
  outcome: inactive
CYP2C8 (gene 1558)
  outcome: inactive
CYP2C9 (gene 1559)
  outcome: inactive
CYP2E1 (gene 1571)
  outcome: inactive
CYP4A11 (gene 1579)
  outcome: inactive
[5]
  outcome: inactive
[6]
  outcome: inactive
[15]
  outcome: inactive
[7]
  outcome: inactive
[8]
  outcome: inactive
[9]
  outcome: inactive
CYP3A5 (gene 1577)
  outcome: inactive
[14]
  outcome: inactive
[10]
  outcome: inactive
[11]
  outcome: inactive
[12]
  outcome: inactive
[13]
  outcome: inactive

## C=CC(=C)CCC=C(C)C
[1]
  AC50: 27.2 µM (active)
[2]
  outcome: inactive
[3]
  outcome: inactive
[4]
  outcome: inactive
CYP2C8 (gene 1558)
  outcome: inactive
CYP2C9 (gene 1559)
  outcome: inactive
CYP2E1 (gene 1571)
  outcome: inactive
CYP4A11 (gene 1579)
  outcome: inactive
[5]
  outcome: inactive
[6]
  outcome: inactive
[7]
  outcome: inactive
[8]
  outcome: inactive
CYP3A5 (gene 1577)
  outcome: inactive
[14]
  outcome: inactive
[10]
  outcome: inactive
[11]
  outcome: inactive
[12]
  outcome: inactive
[13]
  outcome: inactive

## CC(C)CCCCCCOC(=O)c1ccc(C(=O)OCCCCCCC(C)C)c(C(=O)OCCCCCCC(C)C)c1
[1]
  AC50: 14.4 µM (active)
[2]
  outcome: inactive
[3]
  outcome: inactive
[4]
  outcome: inactive
CYP2C8 (gene 1558)
  outcome: inactive
CYP2C9 (gene 1559)
  outcome: inactive
CYP4A11 (gene 1579)
  outcome: inactive
[5]
  outcome: inactive
[6]
  outcome: inactive
[15]
  outcome: inactive
[7]
  outcome: inactive
[8]
  outcome: inactive
[9]
  outcome: inactive
CYP3A5 (gene 1577)
  outcome: inactive
[14]
  outcome: inactive
[10]
  outcome: inactive
[11]
  outcome: inactive
[12]
  outcome: inactive
[13]
  outcome: inactive
